# RORg inh: qHTS for inhibitors of ROR gamma transcriptional activity | Drosophila S2 Gal4-RORgamma UAS-luciferase reporter, 20 h | Nuclear receptor ROR-gamma (Mus musculus), P51450 | Potency, µM (series often up to 53.6 µM), without a hit: at the highest dose activity change, negative = inhibition, most hits filed as inhibitors | 310,000 compounds, 5.4% hits; note: % is set by controls: 0 for no effect and ±100 for the full control effect; nearly all actives have a fitted effect of over 60% in size
# Target sequence (P51450 whole entry, looked up, the tested form may be a part): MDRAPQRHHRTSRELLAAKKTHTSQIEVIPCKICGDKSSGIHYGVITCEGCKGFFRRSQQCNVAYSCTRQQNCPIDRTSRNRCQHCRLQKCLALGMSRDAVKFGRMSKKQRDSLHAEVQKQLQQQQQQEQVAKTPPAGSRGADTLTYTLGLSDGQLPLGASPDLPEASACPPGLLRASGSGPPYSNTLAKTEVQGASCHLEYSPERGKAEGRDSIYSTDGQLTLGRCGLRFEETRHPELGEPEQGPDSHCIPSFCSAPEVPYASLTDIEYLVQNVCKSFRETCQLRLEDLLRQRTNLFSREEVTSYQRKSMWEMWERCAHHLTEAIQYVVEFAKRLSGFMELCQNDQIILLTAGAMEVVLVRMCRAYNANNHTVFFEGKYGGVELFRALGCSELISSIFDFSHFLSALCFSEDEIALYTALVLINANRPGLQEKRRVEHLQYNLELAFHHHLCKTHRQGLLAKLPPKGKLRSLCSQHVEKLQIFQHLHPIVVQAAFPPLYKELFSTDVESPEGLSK
#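 ROR gamma transcriptional activity was tracked as Gal4-UAS luciferase output in stably transfected Drosophila Schneider cells, with compound added 1 hr before 700 uM copper sulfate induction and a 20 hr ambient-temperature incubation.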
# ATXN viability: Viability Counterscreen for Primary qHTS for Inhibitors of ATXN expression; S2 cells (HEK-293 line with an ATXN2-luciferase reporter) viability, CellTiter-Fluor protease fluorescence, 24 h; Potency, µM (titrated, usually from 56.7 µM), actives largely listed as cytotoxic; 400,000 compounds, 0.49% hits; note: nearly all actives have a fitted effect of over 40% in size
# HepG2 tox-1: qHTS for Inhibitors of TGF-b: Cytotox Counterscreen; HepG2 CAGA-GFP viability, ATP luminescence, 18 h; AID 588856, 2011; 410,000 compounds, 0.76% hits; Potency, µM (series often up to 46.1 µM), for the others: top-dose activity change, negative = cytotoxicity, actives largely listed as cytotoxic
#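 CellTiter-Glo luminescence gave cytotoxicity after 18 hours at 37 degrees C. The cells were HepG2 CAGA-GFP in 1% FBS DMEM, stimulated with 500 pg/mL TGF-beta after compound addition. %Activity was normalised to no-cell wells (complete cell-killing) and DMSO (no toxicity), and curves were fitted and classified.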
# ATXN2 expr inh: Primary qHTS for Inhibitors of ATXN expression. 360,000 compounds, 0.72% hits. Potency, µM (titrated, usually from 57 µM), inactives show at the highest dose activity change, negative = inhibition, actives largely listed as inhibitors. HEK-293 ATXN2-luciferase reporter, luminescence, 24 h. AID 1745845, 2022; note: % is set by controls: 0 for no effect and ±100 for the full control effect; nearly all actives have a fitted effect of over 55% in size
#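 ATXN2-luciferase reporter cells (luciferase flanked by upstream and downstream ATXN2 gene portions) were treated 24 h at 37 °C with compounds at up to 57 uM. SteadyGlo luminescence gave expression; GF-AFC fluorescence gave viability.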
# Gal4-VP16 FLuc: VP16 counterscreen qHTS for inhibitors of ROR gamma transcriptional activity; Drosophila S2 Gal4-VP16 UAS-luciferase, luminescence, 20 h; AID 2546, 2010; Potency, µM (top dose mostly 53.6 µM), for inactives: top-dose activity, negative = inhibition, actives largely listed as inhibitors; 310,000 compounds, 3.5% hits;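 note: Gal4-VP16 expression switched on by copper sulfate through the metallothionein promoter; % is set by controls: 0 for no effect and ±100 for the full control effect; nearly all actives have a fitted effect of over 50% in size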
# TGFb SMAD3 inh: qHTS for Inhibitors of TGF-b; Potency, µM (top dose mostly 46.1 µM), for inactives: at the top dose activity, negative = inhibition, most hits filed as inhibitors; 410,000 compounds, 1.2% hits; AID 588855, 2011; HepG2 CAGA-GFP TGF-b/SMAD3 reporter, GFP fluorescence, 18 h; TGF-beta stimulated, 500 pg/mL final; note: % is set by controls: 0 for no effect and ±100 for the full control effect; nearly all actives have a fitted effect of over 65% in size
#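 TGF-beta reporter screen: HEPG2 CAGA-GFP, 1% FBS, 500 pg/mL TGF-beta final, 18 h; per-cell GFP summed per well; curves fitted and categorized by class.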
# TGFb confirm: qHTS for Inhibitors of TGF-b: Confirmation of Cherry Picks. HepG2 CAGA-GFP TGF-b reporter, GFP fluorescence, 18 h; cells stimulated with TGF-beta, 500 pg/mL. shares compounds with TGFb SMAD3 inh. Potency, µM (highest dose often 46.1 µM), inactives show at the top dose activity, negative = inhibition, most hits filed as inhibitors. 1,600 compounds, 63% hits; note: % is set by controls: 0 for no effect and ±100 for the full control effect; nearly all actives have a fitted effect of over 65% in size
# HepG2 tox-2: qHTS for Inhibitors of TGF-b: Cytotox Counterscreen for Cherry Picks | shares compounds with TGFb SMAD3 inh | 1,600 compounds, 27% hits | Potency, µM (highest dose often 46.1 µM), for the others: at the highest dose activity, negative = cytotoxicity, most hits filed as inhibitors | HepG2 CAGA-GFP viability, ATP luminescence, 18 h; cells stimulated with TGF-beta, 500 pg/mL; note: % is set by controls: 0 for no effect and ±100 for the full control effect; nearly all actives have a fitted effect of over 70% in size
# TGFb CCL64 inh: qHTS for Inhibitors of TGF-b: CCL64 Cells Orthogonal Assay for Cherry Picks; shares compounds with TGFb SMAD3 inh; CCL64 CAGA-GFP reporter, TGF-b stimulated, GFP fluorescence, 18 h; Potency, µM (doses to about 46.1 µM), for inactives: at the highest dose activity, negative = inhibition, hits mostly inhibitors; 1,600 compounds, 41% hits; note: nearly all actives have a fitted effect of over 65% in size
# TGFb COP inh: qHTS for Inhibitors of TGF-b: Hit Validation in HepG2 Cells using COP promoter; shares compounds with TGFb SMAD3 inh; 1,600 compounds, 3% hits; HepG2 COP-GFP TGF-b reporter, GFP fluorescence, 18 h; cells stimulated by added recombinant TGF-beta; Potency, µM (top dose mostly 46.1 µM), for the others: top-dose activity, negative = inhibition, usual class: inhibitors; AID 720537, 2013; note: nearly all actives have a fitted effect of over 70% in size
# The depositor's hits bear a star; i = inactive; ? = inconclusive; · = no result shown. The list is not random: actives were taken first. Their share in the collection is about 6.1%. Calls come from the whole dose curve; as a rule, active = well fitted curve in the direction sought with a large enough effect; inconclusive = small, poorly fitted or top-dose-only effect, or another doubt; inactive = no such curve, though single readings can be large; an effect the other way counts as inactive or inconclusive. Potency is the fitted concentration of half-maximal effect.
SMILES,RORg inh,ATXN viability,HepG2 tox-1,ATXN2 expr inh,Gal4-VP16 FLuc,TGFb SMAD3 inh,TGFb confirm,HepG2 tox-2,TGFb CCL64 inh,TGFb COP inh
Cc1ccc(C(=O)NCC(=O)OCc2cc(=O)n3ccsc3n2)cc1,·,i,2%,-1%,·,-12%,·,·,·,·
O=C(c1cc(-n2cnnc2)ccc1Cl)N1CCN(c2nc(-c3ccccc3)cs2)CC1,?,i,-5%,?,-7%,11µM*,8.2µM*,-30%,?,12%
O=C(OCc1cc(=O)n2c(n1)sc1ccccc12)c1ccc(O)cc1,37%,i,11%,83%,3%,2%,·,·,·,·
Cn1nc(CC(=O)NCc2ccc(C(F)(F)F)cc2)c2ccccc2c1=O,19%,i,-1%,-14%,?,2%,·,·,·,·
COc1cccc(CNC(=O)Cn2c(=O)cc(C(F)(F)F)c3c(C)nn(C)c32)c1OC,·,i,6%,11%,·,-6%,·,·,·,·
CCN(CC)S(=O)(=O)c1cccc(C(=O)N[C@H](C(=O)Nc2nc3ccc(F)cc3s2)C(C)C)c1,?,i,-18%,?,0%,7.9µM*,4.1µM*,?,?,9%
COCCNC(=O)C1(C)C=CC2(CCCCC2)N1C(=O)c1ccccc1 (stereo not given),-1%,i,5%,18%,-7%,-3%,·,·,·,·
Cc1oc(-c2cccc(NC(=O)c3ccccn3)c2)nc1CNC(=O)c1ccc(C(F)(F)F)cc1,·,i,·,·,·,·,·,·,·,·
CC1=C(C(=O)Nc2cccc(F)c2)C(c2ccsc2)C2=C(CC(C)(C)CC2=O)N1 (stereo not given),-25%,?,-2%,-21%,-17%,10µM*,?,-10%,-22%,-10%
COc1ccc(-c2c/c(=N\c3nc(-c4ccccc4)c(C)s3)c3ccccc3o2)cc1O,0%,·,-15%,?,-2%,8.9µM*,8.2µM*,?,4.1µM*,37%
COc1cc(OC)c2nc(-c3cc4c(c(OC)c3)OCCN(C(=O)CC3NC(=O)c5ccccc53)C4)cc(C)c2c1 (stereo not given),·,i,·,·,·,·,·,·,·,·
